Assay results from PubChem BioAssay.
For some assays here: Entries with a potency or affinity are not part of this list. Calls of active or inactive are those of the source. Unless noted, no rule for the calls is given here.

Tests used:
[1] = antimalarial activity against Dd2 strain (AID 2302;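 active = growth inhibition above 50% at the single 2 µM test dose, taken to imply half-maximal potency below 2 µM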;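 also: 0% = DMSO untreated growth and 100% = chloroquine plus artemisinin killed control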); settings: P. falciparum Dd2 in RBCs, LDH growth readout, 72 h; at 2 µM; stronger effect = higher value
[2] = HepG2 cytotoxicity, primary screen, cytotoxicity control for P. falciparum antimalarial project, cell-based, ATP luminescence (AID 2303;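 active = inhibition above 50%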;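 also: 0% = DMSO wells and 100% = digitonin-killed cells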); settings: HepG2 viability, 24-48 h, at 10 µM, stronger effect = higher value
[3] = molecular target: L-lactate dehydrogenase (Plasmodium falciparum (isolate CDC / Honduras)) (UniProt Q27743); test: PfLDH activity inhibition – cell lysate, 3D7 strain, counter-screen for P. falciparum growth inhibition project (AID 2304);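 also: 0% = vehicle and 100% = reference inhibitor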; settings: P. falciparum 3D7 crude extract, LDH APAD/NBT absorbance; at 2 µM; stronger effect = higher value
[4] = inhibition of 3D7 malaria parasite growth – strain 3D7 (AID 2306);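 also: 0% = DMSO wells and 100% = chloroquine plus artemisinin control wells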; settings: P. falciparum 3D7 erythrocytic growth, LDH absorbance, 72 h; at 2 µM; stronger effect = higher value
[5] = molecular target: Calcium-dependent protein kinase 1 (Plasmodium falciparum (isolate 3D7)) (UniProt P62344); test: PfCDPK1 kinase inhibitors, biochemical, TCAMS library (AID 1159585; cut-off not given, nearly all actives have IC50 up to about 0.98 µM;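 also: inhibitors leave more ATP so luminescence rises with inhibition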); settings: recombinant PfCDPK1, Kinase-Glo ATP depletion luminescence
[6] = molecular target: Plasmodium falciparum protein kinase 6 (PK6, PF3D7_1337100) (UniProt Q8IDW1); test: PfPK6 kinase inhibitors, biochemical, TCAMS library (AID 1159586); settings: recombinant PfPK6, Kinase-Glo ATP depletion luminescence
[7] = molecular target: Protein kinase 7 (PK7), Plasmodium falciparum 3D7 (PF3D7_0213400) (UniProt Q7YTF7); test: inhibition of Plasmodium PK7 catalytic activity – biochemical, TCAMS antimalarial set, Kinase-Glo luminescence (AID 1159587); settings: recombinant PfPK7, Kinase-Glo ATP depletion luminescence
[8] = molecular target: Calcium-dependent protein kinase 4 (Plasmodium falciparum (isolate 3D7)) (UniProt Q8IBS5); test: PfCDPK4 kinase inhibitors, biochemical, TCAMS library (AID 1159588; cut-off not given, nearly all actives have IC50 up to about 0.91 µM); settings: recombinant PfCDPK4, Kinase-Glo ATP depletion luminescence
Calcium-dependent protein kinase 4 (Plasmodium falciparum (isolate 3D7)), sequence (Q8IBS5 whole entry, looked up): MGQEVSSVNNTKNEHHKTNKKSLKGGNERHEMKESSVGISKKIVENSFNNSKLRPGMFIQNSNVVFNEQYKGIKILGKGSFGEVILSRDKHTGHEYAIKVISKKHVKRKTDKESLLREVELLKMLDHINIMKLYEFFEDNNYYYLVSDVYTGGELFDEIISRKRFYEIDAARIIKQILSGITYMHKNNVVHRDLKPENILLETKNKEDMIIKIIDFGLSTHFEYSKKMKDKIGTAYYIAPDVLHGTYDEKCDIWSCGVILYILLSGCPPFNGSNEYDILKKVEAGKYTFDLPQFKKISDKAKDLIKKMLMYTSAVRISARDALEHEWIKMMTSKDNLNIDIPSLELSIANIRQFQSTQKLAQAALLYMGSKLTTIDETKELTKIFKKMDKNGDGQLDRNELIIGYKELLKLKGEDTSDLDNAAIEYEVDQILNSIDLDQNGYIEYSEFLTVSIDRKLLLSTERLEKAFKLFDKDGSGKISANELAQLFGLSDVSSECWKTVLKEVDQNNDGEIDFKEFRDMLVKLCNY

Plasmodium falciparum protein kinase 6 (PK6, PF3D7_1337100), sequence (Q8IDW1 1-305): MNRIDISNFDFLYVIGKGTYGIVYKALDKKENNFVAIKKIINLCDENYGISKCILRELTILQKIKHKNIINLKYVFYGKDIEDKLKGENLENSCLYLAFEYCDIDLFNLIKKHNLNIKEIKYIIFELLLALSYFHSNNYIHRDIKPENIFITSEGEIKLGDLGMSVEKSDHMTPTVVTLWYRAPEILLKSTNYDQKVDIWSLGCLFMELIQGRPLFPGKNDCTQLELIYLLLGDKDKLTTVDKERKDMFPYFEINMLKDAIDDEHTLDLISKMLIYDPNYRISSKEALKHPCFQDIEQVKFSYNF
L-lactate dehydrogenase (Plasmodium falciparum (isolate CDC / Honduras)), sequence (Q27743 whole entry, looked up): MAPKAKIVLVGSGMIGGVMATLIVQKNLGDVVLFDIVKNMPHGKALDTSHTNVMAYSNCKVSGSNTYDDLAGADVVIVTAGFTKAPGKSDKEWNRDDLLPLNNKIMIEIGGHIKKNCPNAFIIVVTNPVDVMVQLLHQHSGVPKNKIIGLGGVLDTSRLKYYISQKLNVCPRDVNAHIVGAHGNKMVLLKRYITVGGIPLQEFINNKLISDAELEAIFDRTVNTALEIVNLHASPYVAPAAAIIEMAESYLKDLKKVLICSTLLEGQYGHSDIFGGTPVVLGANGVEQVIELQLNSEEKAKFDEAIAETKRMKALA
Protein kinase 7 (PK7), Plasmodium falciparum 3D7 (PF3D7_0213400), sequence (Q7YTF7 1-343): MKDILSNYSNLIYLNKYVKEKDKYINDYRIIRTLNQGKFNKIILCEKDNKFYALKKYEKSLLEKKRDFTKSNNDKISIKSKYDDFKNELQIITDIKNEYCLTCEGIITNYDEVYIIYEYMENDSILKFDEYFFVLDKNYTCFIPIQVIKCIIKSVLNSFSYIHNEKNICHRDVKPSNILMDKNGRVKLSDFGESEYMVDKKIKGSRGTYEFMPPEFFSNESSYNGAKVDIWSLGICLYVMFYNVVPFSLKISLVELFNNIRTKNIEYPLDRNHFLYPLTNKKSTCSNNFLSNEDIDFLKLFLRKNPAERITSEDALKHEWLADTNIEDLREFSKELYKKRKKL
Calcium-dependent protein kinase 1 (Plasmodium falciparum (isolate 3D7)), sequence (P62344 whole entry, looked up): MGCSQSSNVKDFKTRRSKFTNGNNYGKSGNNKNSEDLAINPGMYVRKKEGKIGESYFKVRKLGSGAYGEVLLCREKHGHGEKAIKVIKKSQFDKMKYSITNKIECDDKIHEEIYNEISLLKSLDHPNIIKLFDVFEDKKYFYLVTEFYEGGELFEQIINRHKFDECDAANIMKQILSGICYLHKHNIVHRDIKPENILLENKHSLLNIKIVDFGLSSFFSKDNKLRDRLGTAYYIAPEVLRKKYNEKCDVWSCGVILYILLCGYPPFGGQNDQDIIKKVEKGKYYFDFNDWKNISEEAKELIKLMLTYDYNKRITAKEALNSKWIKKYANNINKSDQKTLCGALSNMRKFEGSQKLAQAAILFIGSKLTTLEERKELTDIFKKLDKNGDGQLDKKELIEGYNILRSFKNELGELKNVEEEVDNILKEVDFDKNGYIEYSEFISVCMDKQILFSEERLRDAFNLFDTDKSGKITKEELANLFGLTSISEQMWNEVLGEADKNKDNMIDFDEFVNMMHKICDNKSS

CN1CCN(c2ccnc3ccc(NC(=O)Cc4ccc(-c5ccncc5)c5ccccc45)cc23)CC1
active: growth inhibition [1] 101% | growth inhibition [4] 103%
inactive: inhibition [2] 32% | inhibition [3] 3% | outcome [5] | outcome [6] | outcome [7] | outcome [8]

CC(C)(C)c1cc(NC2CC2)nc(-c2ccccn2)n1
active: growth inhibition [1] 79% | growth inhibition [4] 94%
inactive: inhibition [2] 7% | inhibition [3] -7% | outcome [5] | outcome [6] | outcome [7] | outcome [8]

Cc1ccc(O)cc1Nc1ccnc2cc(-c3csc(CNCCN4CCOCC4)n3)ccc12
inactive: inhibition [2] 6% | inhibition [3] -3% | outcome [5] | outcome [6] | outcome [7] | outcome [8]
active: growth inhibition [1] 99% | growth inhibition [4] 101%

O=C(Nc1ccc(-c2cccc(-c3nc4ccc(F)cc4[nH]3)c2)cc1)c1cnn2cccnc12
inactive: growth inhibition [1] 25% | inhibition [2] 10% | inhibition [3] -1% | outcome [5] | outcome [6] | outcome [7] | outcome [8]
active: growth inhibition [4] 98%

O=C(NC1CC1)c1ccc(N2CCOc3ccc(Cl)cc32)s1
inactive: inhibition [2] 8% | inhibition [3] 5% | outcome [5] | outcome [6] | outcome [7] | outcome [8]
active: growth inhibition [1] 73% | growth inhibition [4] 94%

O=C(Nc1cccc(CN2CCCN(Cc3ccc(O)cc3)CC2)c1)c1cc2ccccc2s1
active: growth inhibition [1] 90% | growth inhibition [4] 100%
inactive: inhibition [2] 27% | inhibition [3] -7% | outcome [5] | outcome [6] | outcome [7] | outcome [8]

CCOC(=O)NC1=NC(C)(C)N(OCc2cccc3c2ccc2ccccc23)C(NC(=O)OCC)=N1
active: growth inhibition [4] 98%
inactive: growth inhibition [1] 3% | inhibition [2] 3% | inhibition [3] 4% | outcome [5] | outcome [6] | outcome [7] | outcome [8]

CC(CCCCCC(=O)Nc1ccc(CC(C)NCCc2cccc(Cl)c2)cc1)NCCc1cccc(Cl)c1 (stereo not given)
inactive: growth inhibition [1] 37% | inhibition [3] 1% | outcome [5] | outcome [6] | outcome [7] | outcome [8]
active: inhibition [2] 99% | growth inhibition [4] 91%

CCCCCN1CCCC(NS(=O)(=O)c2ccc(C(=O)Nc3ccc(C(F)(F)F)cc3)cc2)C1 (stereo not given)
active: growth inhibition [4] 98%
inactive: growth inhibition [1] 20% | inhibition [2] 41% | inhibition [3] 4% | outcome [5] | outcome [6] | outcome [7] | outcome [8]

N=C(N)c1ccc(NC(=O)Cc2nc3ccc(C(=N)N)cc3[nH]2)cc1
inactive: inhibition [2] 4% | inhibition [3] 2% | outcome [5] | outcome [6] | outcome [7] | outcome [8]
active: growth inhibition [1] 81% | growth inhibition [4] 87%

CNCCNCc1ccc(-c2ccc(-c3nc4ccccc4[nH]3)s2)cc1
inactive: growth inhibition [1] 15% | inhibition [2] 11% | inhibition [3] 5% | outcome [5] | outcome [6] | outcome [7] | outcome [8]
active: growth inhibition [4] 99%

Oc1ccccc1-c1nc2cccnc2n1CCc1cccc(C(F)(F)F)c1
active: growth inhibition [4] 93%
inactive: growth inhibition [1] 36% | inhibition [2] 4% | inhibition [3] -1% | outcome [5] | outcome [6] | outcome [7] | outcome [8]

CN(C)CCCOc1ccc(CN2CC[C@H](NC(=O)c3ccc(Cl)c(Cl)c3)C2)c2ccccc12
active: growth inhibition [1] 97% | inhibition [2] 81% | growth inhibition [4] 101%
inactive: inhibition [3] 0% | outcome [5] | outcome [6] | outcome [7] | outcome [8]

O=C(Nc1cc(Cl)cc(Cl)c1)c1cc(Cl)c(=O)n(Cc2ccc(Cl)cc2)c1
active: growth inhibition [1] 57% | growth inhibition [4] 89%
inactive: inhibition [2] 7% | inhibition [3] 7% | outcome [5] | outcome [6] | outcome [7] | outcome [8]

Cc1ccc(CN2CCN(CC(O)COc3ccc4c(c3)CCC4)CC2)cc1 (stereo not given)
active: growth inhibition [4] 95%
inactive: growth inhibition [1] -4% | inhibition [2] -15% | inhibition [3] -3% | outcome [5] | outcome [6] | outcome [7] | outcome [8]

COc1cc(CNC[C@@H](O)[C@H](Cc2ccccc2)NC(=O)c2cc(C3CCCC3)cc(N3CCCC3=O)c2)cc(OC)c1
active: growth inhibition [1] 76% | growth inhibition [4] 97%
inactive: inhibition [2] 16% | inhibition [3] 6% | outcome [5] | outcome [6] | outcome [7] | outcome [8]

Cc1cc(C(=O)CN2C(=O)NC(C)(c3ccc4ccccc4c3)C2=O)c(C)n1Cc1ccco1 (stereo not given)
inactive: inhibition [2] 12% | inhibition [3] 1% | outcome [5] | outcome [6] | outcome [7] | outcome [8]
active: growth inhibition [1] 71% | growth inhibition [4] 97%

CN1CCN(CC(=O)Nc2ccc(-c3cccc(-c4nc5ccc(C(F)(F)F)cc5[nH]4)c3)cc2)CC1
inactive: inhibition [2] 45% | inhibition [3] -5% | outcome [5] | outcome [6] | outcome [7] | outcome [8]
active: growth inhibition [1] 93% | growth inhibition [4] 101%

Cc1ncc(CN2CCC(C(=O)Nc3ccc(-c4nc5ccccc5o4)cc3)CC2)s1
active: growth inhibition [1] 92% | growth inhibition [4] 82%
inactive: inhibition [2] -14% | inhibition [3] 1% | outcome [5] | outcome [6] | outcome [7] | outcome [8]

Cc1cc(C(=O)NCc2ccc(-c3c(C)noc3C)cc2)n(-c2ccc(Cl)cc2)n1
active: growth inhibition [1] 98% | growth inhibition [4] 100%
inactive: inhibition [2] -1% | inhibition [3] 3% | outcome [5] | outcome [6] | outcome [7] | outcome [8]

Cc1[nH]nc2ccc(-c3cc(OC[C@@H](N)Cc4ccccc4)cnc3-c3ccccc3OCc3cccc(F)c3)cc12
active: growth inhibition [1] 91% | inhibition [2] 55% | growth inhibition [4] 91%
inactive: inhibition [3] -2% | outcome [5] | outcome [6] | outcome [7] | outcome [8]

O=c1cc(NCCCNCc2cccc(C(F)(F)F)c2Cl)[nH]c2ccccc12
inactive: growth inhibition [1] 24% | inhibition [2] 0% | inhibition [3] -2% | outcome [5] | outcome [6] | outcome [7] | outcome [8]
active: growth inhibition [4] 94%

CCN1CCC(N(Cc2ccc(-c3ccc(C(F)(F)F)cc3)cc2)C(=O)Cn2c(CCc3cccc(F)c3F)nc(=O)c3ccccc32)CC1
inactive: inhibition [3] 3% | outcome [5] | outcome [6] | outcome [7] | outcome [8]
active: growth inhibition [1] 95% | inhibition [2] 99% | growth inhibition [4] 95%

CCc1c(CCNCCCCCCNCCc2ccc([N+](=O)[O-])cc2)ccc(O)c1O
active: growth inhibition [4] 94%
inactive: growth inhibition [1] 23% | inhibition [2] 5% | inhibition [3] -1% | outcome [5] | outcome [6] | outcome [7] | outcome [8]

Cc1cccc2[nH]c(-c3cccc(-c4ccc(NC(=O)C(C)CN5CCOCC5)cc4)c3)nc12 (stereo not given)
inactive: growth inhibition [1] 30% | inhibition [2] 7% | inhibition [3] 2% | outcome [5] | outcome [6] | outcome [7] | outcome [8]
active: growth inhibition [4] 93%

NC1=NC(c2ccccc2)N(c2ccccc2)C(N)=N1 (stereo not given)
inactive: inhibition [2] 0% | inhibition [3] 2% | outcome [5] | outcome [6] | outcome [7] | outcome [8]
active: growth inhibition [1] 85% | growth inhibition [4] 96%

N#Cc1ccc(N(CCOc2ccc(Cl)c(Cl)c2)Cc2ccccc2C(F)(F)F)cc1C(F)(F)F
inactive: inhibition [2] 13% | inhibition [3] -2% | outcome [5] | outcome [6] | outcome [7] | outcome [8]
active: growth inhibition [1] 57% | growth inhibition [4] 90%

CCNC(=O)c1cc(S(=O)(=O)N2CCN(c3ccccn3)CC2)cs1
inactive: inhibition [2] 7% | inhibition [3] 1% | outcome [5] | outcome [6] | outcome [7] | outcome [8]
active: growth inhibition [1] 94% | growth inhibition [4] 97%

NCCCNc1ccc(-c2ccc(NC(=O)Nc3cc(C(F)(F)F)ccc3F)cc2)cn1
active: growth inhibition [1] 66% | growth inhibition [4] 100%
inactive: inhibition [2] -3% | inhibition [3] 3% | outcome [5] | outcome [6] | outcome [7] | outcome [8]

Cc1cc2c(NC(=O)NC3CCN(CCc4ccccc4Cl)CC3)cccc2cn1
active: growth inhibition [4] 102%
inactive: growth inhibition [1] 46% | inhibition [2] 13% | inhibition [3] 0% | outcome [5] | outcome [6] | outcome [7] | outcome [8]

CCNc1cc(C(=O)N[C@@H](Cc2ccccc2)[C@H](O)CNC2(C)CCCCC2)cc(N2CCCCS2(=O)=O)c1
active: growth inhibition [1] 98% | growth inhibition [4] 100%
inactive: inhibition [2] 13% | inhibition [3] 2% | outcome [5] | outcome [6] | outcome [7] | outcome [8]

COc1ccccc1C1CCN(C2CCC(NC(=O)/C=C/c3cccc(Cl)c3F)CC2)CC1 (stereo not given)
active: inhibition [2] 50% | growth inhibition [4] 96%
inactive: growth inhibition [1] 19% | inhibition [3] -4% | outcome [5] | outcome [6] | outcome [7] | outcome [8]

CC(C)(C)OC(=O)Nc1cccc(-c2csc(N=C(N)N)n2)c1
inactive: inhibition [2] 4% | inhibition [3] 2% | outcome [5] | outcome [6] | outcome [7] | outcome [8]
active: growth inhibition [1] 83% | growth inhibition [4] 97%

CCN(CCCN1CCCCC1)c1cc(C)nc(Nc2cc(Cl)ccc2C)n1
inactive: growth inhibition [1] 37% | inhibition [2] 36% | inhibition [3] -1% | outcome [5] | outcome [6] | outcome [7] | outcome [8]
active: growth inhibition [4] 99%

Cn1cnc2c(SCc3ccccc3OCc3ccccc3)ncnc21
inactive: growth inhibition [1] 34% | inhibition [2] 6% | inhibition [3] -3% | outcome [5] | outcome [6] | outcome [7] | outcome [8]
active: growth inhibition [4] 86%

CCOC(=O)CC[C@@H](NC(=O)c1ccc(NCc2ccc3ccc4nc(C)[nH]c(=O)c4c3c2)cc1F)C(=O)N[C@@H](Cc1c[nH]c2ccccc12)C(=O)OCC
active: growth inhibition [1] 77% | growth inhibition [4] 98%
inactive: inhibition [2] 45% | inhibition [3] 0% | outcome [5] | outcome [6] | outcome [7] | outcome [8]

NC(=O)C1CCN(Cc2ccc(-c3cccc(-c4nc5ccc(F)cc5[nH]4)c3)cc2)CC1
inactive: growth inhibition [1] 3% | inhibition [2] 10% | inhibition [3] -8% | outcome [5] | outcome [6] | outcome [7] | outcome [8]
active: growth inhibition [4] 90%

COc1cc2nc(N3CCN(C(=O)c4c(Cl)nsc4-c4ccccc4Cl)CC3)nc(N)c2cc1OC
inactive: inhibition [3] -6% | outcome [5] | outcome [6] | outcome [7] | outcome [8]
active: growth inhibition [1] 101% | inhibition [2] 57% | growth inhibition [4] 100%

CCc1c(CCNCCCCCCNC(C)Cc2ccc3c(c2CC)OCO3)ccc(OC)c1OC (stereo not given)
inactive: inhibition [3] 0% | outcome [5] | outcome [6] | outcome [7] | outcome [8]
active: growth inhibition [1] 64% | inhibition [2] 100% | growth inhibition [4] 101%

NC1CCN(Cc2cccc(-c3ccc(-c4nc5ccc(C(F)(F)F)cc5[nH]4)cc3)c2)C1 (stereo not given)
inactive: inhibition [2] 21% | inhibition [3] -9% | outcome [5] | outcome [6] | outcome [7] | outcome [8]
active: growth inhibition [1] 97% | growth inhibition [4] 99%
